# From PubChem BioAssay (EPA / NIEHS)
# “And” between values parts separate entries of the source, which are not always exact repeats. Equal entries are not always repeated. Results filed as inconclusive are left out. A structure can be active in one record and inactive in another. The source made the active and inactive calls. How the source made its calls: active means hit-call score of the fitted dose curve at least 0.9, where 1 is the maximum; inconclusive means response in the unintended direction; inactive means score below 0.9.
# Biological target: Nuclear receptor subfamily 1 group I member 2 (Homo sapiens) (UniProt O75469)
# Sequence (O75469 whole entry, looked up): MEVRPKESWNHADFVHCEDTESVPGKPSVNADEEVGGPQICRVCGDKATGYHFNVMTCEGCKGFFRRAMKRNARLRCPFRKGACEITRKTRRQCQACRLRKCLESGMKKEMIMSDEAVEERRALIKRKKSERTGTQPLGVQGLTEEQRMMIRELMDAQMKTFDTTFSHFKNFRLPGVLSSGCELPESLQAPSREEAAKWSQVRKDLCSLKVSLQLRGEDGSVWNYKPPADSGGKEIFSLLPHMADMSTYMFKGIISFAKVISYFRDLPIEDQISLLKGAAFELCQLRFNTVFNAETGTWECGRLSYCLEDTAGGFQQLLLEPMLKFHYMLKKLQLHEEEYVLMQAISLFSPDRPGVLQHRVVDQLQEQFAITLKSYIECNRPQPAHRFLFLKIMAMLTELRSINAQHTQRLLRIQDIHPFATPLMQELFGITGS
# Assay: NVS_NR_hPXR: NovaScreen (NVS) Nuclear Receptor Binding Assay for human Pregnane X Receptor (PXR) (AID 2283365);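 further: a drop in FRET signal versus DMSO baseline means the compound binds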
# Description: NVS_NR_hPXR is a biochemical, single-readout assay that uses extracted gene-proteins in a cell-free assay. Measurements were taken 2 hours after chemical dosing in a 384-well plate.NVS_NR_hPXR is one of one assay component(s) measured or calculated from the NVS_NR_hPXR assay. It is designed to make measurements of fluorescent resonance energy transfer, a form of binding reporter, as detected with fluorescent resonance energy transfer signals by Time-Resolved Fluorescence Resonance Energy Transfer (TR-FRET) technology.Data from the assay component NVS_NR_hPXR was analyzed into 1 assay endpoint. This assay endpoint, NVS_NR_hPXR, was analyzed in the positive analysis fitting direction relative to DMSO as the negative control and baseline of activity. Using a type of binding reporter, loss-of-signal activity can be used to understand changes in the binding as they relate to the gene NR1I2. Furthermore, this assay endpoint can be referred to as a primary readout, because the performed assay has only produced 1 assay endpoint. To generalize the intended target to other relatable targets, this assay endpoint is annotated to the nuclear receptor intended target family, where the subfamily is non-steroidal.
# Binding assays used specific radioligands (tritiated, iodinated) with non-radioactive competitive displacement ligands in agonist or antagonist protocols (as indicated) and various reference compounds and inhibitors to titrate specific binding to receptors and transporters. Most enzyme assays (CYPs, kinases, phosphatases, proteases, HDACs) used recombinant protein and specific substrates (fluorescence mostly, some colorimetric and radioactive) and inhibitors, followed by a biochemical separation of substrate and product. All assays for the biochemical HTS were initially run in duplicate at a single concentration (10 uM for CYP450 assays and 25 uM for all others). […] Each assay was run with positive and negative controls, and concurrent controls on every plate. The follow-up (secondary) screen tested active chemical-pairs in concentration series, as well as a few additional assays not tested in the primary screen, some selected negative inactives, and several cases re-run in the concentration series for confirmatory purposes.
Compound,AC50,outcome
O=C(O)C(F)(F)C(F)(F)C(F)(F)C(F)(F)C(F)(F)C(F)(F)C(F)(F)C(F)(F)C(F)(F)F,25 µM (active),
C[C@]12CCC(=O)C=C1CC[C@@H]1[C@@H]2CC[C@]2(C)C(=O)CC[C@@H]12,,inactive
CC(C)(O)C(=O)Nc1ccc([N+](=O)[O-])c(C(F)(F)F)c1,,inactive
CCC(=O)O[C@H]1CC[C@H]2[C@@H]3CCC4=CC(=O)CC[C@]4(C)[C@H]3CC[C@]12C,,inactive
Cc1cc(-c2ccc(N)c(C)c2)ccc1N,,inactive
CCC(C)(c1ccc(O)cc1)c1ccc(O)cc1,16.7 µM (active) and 11.4 µM (active) and 9.16 µM (active),
CC1=C2C[C@H]3[C@@H](CC=C4C[C@@H](O)CC[C@@]43C)[C@@H]2CC[C@]12O[C@@H]1C[C@H](C)CN[C@H]1[C@H]2C,,inactive
OCC(O)CO,5.1 µM (active),
C[C@]12CCC(=O)C=C1CC[C@@H]1[C@@H]2CC[C@@]2(C)[C@H]1CC[C@]2(C)O,9 µM (active) and 8.26 µM (active),inactive
CC(C)(c1ccccc1)c1ccc(O)cc1,12.7 µM (active) and 25 µM (active),inactive
Oc1ccc(C(c2ccc(O)cc2)(C(F)(F)F)C(F)(F)F)cc1,,inactive
Clc1ccc(C(c2ccccc2Cl)C(Cl)(Cl)Cl)cc1 (centres undefined),,inactive
